This is part of a sample that, as a whole, favours compounds with a hit. Of some 79,000 tested, about 15% had one in any assay. Rule as the data show it: active = growth inhibition above about 70%; inactive = the rest. Where a SMILES comes first, the peptide text is derived from it. The star is where a group is joined. Boc = CC(C)(C)OC(=O)*
Key:
[1] = NCI Yeast Anticancer Drug Screen. Data for the rad50 strain (AID 155);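 also: 0% = growth of vehicle-only cultures of the same strain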; conditions: S. cerevisiae rad50 strain growth inhibition; at 50.0 µM; hits give high values
Procedure, shortened: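 Compounds were tested on a yeast strain with an engineered DNA damage repair alteration; the reported value is growth inhibition normalised to vehicle treatment.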

[2] = NCI Yeast Anticancer Drug Screen. Data for the mec2-1 strain (AID 157); conditions: S. cerevisiae mec2-1 strain, at 50.0 µM, hits give high values
Procedure, shortened: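 Readout is yeast growth inhibition, normalised to vehicle-treated controls, in the mec2-1 strain exposed to compound.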

[3] = NCI Yeast Anticancer Drug Screen. Data for the sgs1 mgt1 strain (AID 161);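 also: 0% = growth of cultures given vehicle only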; conditions: S. cerevisiae sgs1 mgt1 strain, at 50.0 µM, hits give high values
Procedure, shortened: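 Yeast cells carrying a defined DNA-repair defect were exposed to test compounds. Growth inhibition was measured relative to vehicle-treated controls.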

[4] = NCI Yeast Anticancer Drug Screen. Data for the bub3 strain (AID 167); conditions: S. cerevisiae bub3 mutant strain, at 50.0 µM, hits give high values
Procedure, shortened: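 Growth of a checkpoint-deficient yeast mutant is measured after compound exposure. Values represent inhibition relative to vehicle.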

[5] = NCI Yeast Anticancer Drug Screen. Data for the mlh1 rad18 strain (AID 175); conditions: S. cerevisiae mlh1 rad18 strain growth inhibition; at 50.0 µM; hits give high values
Procedure, shortened: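 Test agents were incubated with a yeast strain of defined genotype (DNA damage repair defect). Inhibition of growth was derived by comparison with vehicle-exposed cultures.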

[6] = NCI Yeast Anticancer Drug Screen. Data for the cln2 rad14 strain (AID 165);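 also: 0% = growth equal to vehicle treated cultures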; conditions: S. cerevisiae cln2 rad14 strain, at 50.0 µM, hits give high values
Procedure, shortened: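 Relative to vehicle controls, growth inhibition of compound-treated cln2 rad14 yeast was recorded.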

Measured: growth inhibition

Cc1ccc(C(C(=O)O)c2ccc(C)cc2)cc1
inactive: [1] 45.5% | [2] 2.25% | [3] 44.9% | [4] 22.1% | [5] 29.2%

COc1cc(O)c(OC)c(O)c1C(C)=O
inactive: [1] -3.5% | [2] -11.2% | [3] -17.4% | [4] 2.25% | [5] -0.65%

O=[N+]([O-])c1ccc(N=Nc2ccc(N(CCO)CCO)cc2)cc1
inactive: [1] -5.7% | [2] -8.35% | [3] 24% | [4] 20.2% | [5] 6.1%

N=C1N=C(N)c2cc3c(cc21)SCCSCCCSCCS3
inactive: [1] 6.05% | [2] 1.95% | [3] 2.6% | [4] 4.2% | [5] 30.4%

CCN(CC)C(=O)C1CC=CCC1C(=O)O (stereo not given)
inactive: [1] 41.3% | [2] 19.3% | [3] 23.9% | [4] 1.85% | [5] 30.1%

N#Cc1nc(CC(=O)c2ccccc2Cl)c(CC(=O)c2ccccc2Cl)nc1C#N
inactive: [1] 22.4% | [2] 20.1% | [3] 5.6% | [4] 13.4% | [5] 19.4%

CC(=O)c1cc2c(cc1C(C)C)C(C)(C)C(C)CC2(C)C (stereo not given)
inactive: [1] -19.6% | [2] -19.2% | [3] 13.8% | [4] -41.9% | [5] 17.4%

O=C(COc1cc(Cl)c(Cl)cc1Cl)Nc1ccc(N=Nc2ccccc2)cc1
inactive: [1] 2% | [2] 3.55% | [3] -12.6% | [4] 2.75% | [5] -7.95%

Nc1ccc(S(=O)c2ccc(N)cc2)cc1
inactive: [1] 27.9% | [2] -14.1% | [3] 8.25% | [4] 18.6% | [5] 33.1%

Cc1cccc2c1CCC21OC(=O)c2c1ccc1ccccc21 (stereo not given)
inactive: [1] 10.9% | [2] 2.7% | [3] 6.3% | [4] 15.2% | [5] 15.1%

Cc1cccc2c1Oc1ccccc1C2N1C(=O)/C(=C/c2ccc(Cl)c(Cl)c2)SC1=S (stereo not given)
inactive: [1] -3.8% | [2] -10.2% | [3] 6.75% | [4] -17.8% | [5] 0.4%

COC(=O)C(Cc1ccccc1)NC(=O)C(Cc1ccccc1)NC(=O)OC(C)(C)C (stereo not drawn) (Boc-Phe-Phe-OMe; configuration not given here)
inactive: [1] -7.05% | [2] -4.3% | [3] -18.9% | [4] 0.15% | [5] -6.4%

N#CCCOCCSCCC#N
inactive: [1] 3% | [2] 5.15% | [6] -5.45% | [4] 1% | [5] -1.8%

CN(C)c1c2c(oc(=O)c1Cl)-c1ccccc1OCC2
inactive: [1] -14.3% | [2] -12.8% | [6] -4.85% | [4] -19.1% | [5] -17.6%

CCC(C)NC(=O)C(C)C (stereo not given)
inactive: [1] 2.7% | [2] -3.6% | [6] -32.8% | [4] -3.3% | [5] 16.4%

O=c1cc(-c2ccc(F)cc2)oc2ccccc12
inactive: [1] 40% | [2] -7.45% | [6] 0.95% | [4] 13.7% | [5] 30.4%

COc1ccccc1-n1c(NN)nc2ccc(Br)cc2c1=O
inactive: [1] 55.6% | [2] 13.4% | [6] 13.2% | [4] 27.2% | [5] -12.4%

OC1C2CC3C(C2)C13 (stereo not given)
inactive: [1] -25.6% | [2] -12.6% | [6] 4.8% | [4] -18.4% | [5] -25.8%

COc1ccc2[nH]c(-c3cccc(N(C)C)c3)cc(=O)c2c1
inactive: [1] -26.1% | [2] -8.1% | [6] -3.95% | [4] -26% | [5] -70.6%

CCOC(=O)CC1c2ccc(O)cc2OC(=O)C1c1ccc(N)cc1 (stereo not given)
inactive: [1] -29.1% | [2] -17.5% | [6] -4.6% | [4] -19.2% | [5] -13.6%

COc1nn(C)c(=O)c2cccnc12
inactive: [1] -2.05% | [2] 7.6% | [6] -6.25% | [4] 12.6% | [5] 1.2%

O=C(CCCCC(=O)Nc1ccc2[nH]c3ccccc3c(=O)c2c1)Nc1ccc2[nH]c3ccccc3c(=O)c2c1
inactive: [1] 0.35% | [2] 0.25% | [6] -2.5% | [4] -3.45% | [5] 7.75%

COc1cc(C2C(C(=O)NCc3ccccc3)=C(C)NC(C)=C2C(=O)NCc2ccccc2)ccc1O
inactive: [1] -27.1% | [2] -11.1% | [6] -3.9% | [4] -7% | [5] -21.2%
